Experiment [1] in a line: Drug repurposing screens with cells derived from glioblastoma tumor samples (AID 1345199). For activity, negative = cell killing: % is set by controls: 0 for no effect and ±100 for the full control effect. Note: nearly all actives have a fitted effect of over 40% in size. Note: potency is the fitted concentration of half-maximal effect. The note with it: GBM patient neurospheres viability, ATP luminescence, 48 h. An outline of the steps:
(§1)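 Four patient lines of CD133+ GBM neurospheres were screened at several concentrations; hits were retested in those lines plus three slower-growing GBM lines, using 48-hour treatment and ATP-based viability.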

Another experiment deals with astro (control astrocytes). The description is as above. The note with it: viability, ATP luminescence, 48 h; series mostly up to 45.9 µM. An outline of the steps:
as §1

Experiment [2] addresses Nuclear receptor subfamily 1 group I member 2 (Rattus norvegicus) (UniProt Q9R1A7). Put plainly: qHTS assay for small molecule activators of the rat pregnane X receptor (rPXR) signaling pathway (AID 651751; call rule not given here; note: 0% is about no effect). The note with it: rPXR reporter cells, luciferase (One-Glo), 24 h.
The nature of experiment [3]: qHTS assay for small molecule activators of the human pregnane X receptor (PXR) signaling pathway (AID 720659; call rule not given here; note: 0% is about no effect). Particulars: DPX-2 HepG2 CYP3A4-luciferase, 24 h; series mostly up to 92.3 µM. In general terms: Quantitative high-throughput screening tests each substance at several concentrations.
Setting [4] is: at 45.9 µM (top of the series), tumour line B.
[5] abbreviates: at 45.9 µM (top of the series), tumour line D.
The mark [6] stands for this setting: at 46 µM (top of the series), tumour line A.
Where [7] appears, read: at 46.1 µM (top of the series), tumour line C.
The mark [8] stands for this setting: at 20 µM (top of the series), tumour line C.
Where [9] appears, read: at 21.2 µM (top of the series), tumour line B.
Where [10] appears, read: at 21.2 µM (top of the series), tumour line D.

These results are taken from PubChem BioAssay (NCATS).

“And” between values parts separate entries of the source, which are not always exact repeats. Equal entries are not always repeated. A number with no mark means an inactive call. Records with an inconclusive call do not appear. The source made the active and inactive calls. Unless noted, calls come from the whole dose curve; as a rule, active = well fitted inhibition curve with a large enough effect; inconclusive = small, poorly fitted or top-dose-only effect; inactive = flat fitted curve, though single readings scatter. Where a SMILES comes first, the peptide text is derived from it. Bridges are numbered along the chain shown (N, C = ends). [ ]: non-standard residue; d: D form. The star is where a group is joined. Dab(CH2SO3H) = N[C@@H](CCNCS(=O)(=O)O)C(=O)O; X3 = CC[C@@H](C)CCCCC(=O)*; Dab = NCC[C@H](N)C(=O)O

Sequence of Nuclear receptor subfamily 1 group I member 2 (Rattus norvegicus) (Q9R1A7 whole entry, looked up): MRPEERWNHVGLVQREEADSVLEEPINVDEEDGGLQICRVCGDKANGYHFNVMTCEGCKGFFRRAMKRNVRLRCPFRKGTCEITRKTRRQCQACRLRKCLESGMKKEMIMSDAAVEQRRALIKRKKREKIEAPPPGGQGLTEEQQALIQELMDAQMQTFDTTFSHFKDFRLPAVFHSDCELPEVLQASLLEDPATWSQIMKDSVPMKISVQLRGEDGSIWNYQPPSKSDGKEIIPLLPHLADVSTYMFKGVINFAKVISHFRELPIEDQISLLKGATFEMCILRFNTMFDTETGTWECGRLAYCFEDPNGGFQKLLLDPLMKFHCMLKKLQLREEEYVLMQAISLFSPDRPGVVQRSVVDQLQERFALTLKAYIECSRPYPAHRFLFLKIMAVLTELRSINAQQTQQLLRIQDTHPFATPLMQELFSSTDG

For the molecule `O=C(O)CCC(=O)C(=O)O`, the activity, negative = cell killing is -7.95% in experiment [1] (setting [4]), 2.23% in experiment [1] (setting [5]), -23.8% in experiment [1] (setting [6]) and 3.09% in experiment [1] (setting [7]). In the experiment with astro, the Potency entry was “inactive”. The max response in experiment [2] was 0.868%. In addition, in experiment [3], the outcome was inactive.

On to `IC(I)I`, for which the activity, negative = cell killing in experiment [1] (setting [4]) is -9.98%; in experiment [1] (setting [5]), -13.1%; in experiment [1] (setting [6]), -9.65%; in experiment [1] (setting [7]), 2.5%. In addition, in the experiment on astro, the Potency entry is “inactive”. The max response in experiment [2] was 0.127% and 1.54%. For the same molecule, in experiment [3], the call was inactive.

Turning to `CCCCC(C)(O)C/C=C/[C@H]1[C@H](O)CC(=O)[C@@H]1CCCCCCC(=O)OC` (some centres not stated), the activity, negative = cell killing in experiment [1] (setting [4]) is -29.2%; in experiment [1] (setting [5]), -0.625%; in experiment [1] (setting [7]), 7.24%. For the same molecule, in the experiment with astro, the Potency result was “inactive”.

With `COC(=O)[C@H]1[C@H]2C[C@@H]3c4[nH]c5ccccc5c4CCN3C[C@H]2C[C@@H](OC(=O)c2cc(OC)c(OC)c(OC)c2)[C@@H]1OC`, the activity, negative = cell killing in experiment [1] (setting [4]) and in experiment [1] (setting [7]) was -12.2% each time. In addition, the Potency in experiment [1] (tumour line A) was 12.6 µM (active). The Potency entry in the experiment with astro is “inactive”.

On to `CC(NNC(=O)c1ccccc1)c1ccccc1` (configuration not stated), for which the activity, negative = cell killing in experiment [1] (setting [4]) is -15.6%; in experiment [1] (setting [5]) it was -19.2%; in experiment [1] (setting [7]), -40.2%. For the same molecule, the Potency result in the experiment on astro was “inactive”.

Consider `CCC(=O)OCC(=O)[C@@]1(OC(=O)CC)[C@H](C)C[C@H]2[C@H]3[C@H]([C@@H](O)C[C@@]21C)[C@@]1(C)C=CC(=O)C=C1C[C@H]3Cl`, for which the values for the activity, negative = cell killing in experiment [1] (setting [8]), in experiment [1] (setting [9]) and in experiment [1] (setting [10]) were -8.97%, -7.29% and -17.3%, respectively. In addition, the Potency entry in the experiment with astro is “inactive”.

In the case of `CC1(C)C(C=C(Cl)Cl)C1C(=O)OCc1cccc(Oc2ccccc2)c1` (configuration not stated), the activity, negative = cell killing was -14.8% in experiment [1] (setting [4]), -15.5% in experiment [1] (setting [5]) and 6.86% in experiment [1] (setting [7]). The Potency entry in the experiment with astro was “inactive”.

Turning to `O=C(O)CN(CCN(CC(=O)O)CC(=O)O)CC(=O)O`, the activity, negative = cell killing in experiment [1] (setting [4]) was -9.39%; in experiment [1] (setting [5]) it was -15%; in experiment [1] (setting [6]), -14.7%; in experiment [1] (setting [7]), -16.4%. Moreover, the Potency entry in the experiment with astro is “inactive”. The max response in experiment [2] was 0.191% and 7.12%.

`CNc1cc(OC)c(C(=O)N[C@H]2CCN(Cc3ccccc3)[C@H]2C)cc1Cl`: in experiment [1] (setting [4]), the activity, negative = cell killing was -17.5%. Besides, the Potency in experiment [1] (tumour line A) is 7.08 µM (active); in experiment [1] (tumour line D), 20 µM (active). Further, in the experiment on astro, the Potency result is “inactive”.

Take `CC1=CCC(C(C)(C)O)CC1` (configuration not stated): the activity, negative = cell killing is -2.21% in experiment [1] (setting [4]), -4.36% in experiment [1] (setting [5]), -13.1% in experiment [1] (setting [6]) and -3.81% in experiment [1] (setting [7]). The Potency entry in the experiment with astro is “inactive”. Moreover, the max response in experiment [2] was -0.27%. The call in experiment [3] was inactive.

With `CO[C@H]1C=CO[C@@]2(C)Oc3c(C)c(O)c4c(O)c(c5c(c4c3C2=O)=NC2(CCN(CC(C)C)CC2)N=5)NC(=O)/C(C)=C\C=C/[C@H](C)[C@H](O)[C@@H](C)[C@@H](O)[C@@H](C)[C@H](OC(C)=O)[C@@H]1C`, the activity, negative = cell killing in experiment [1] (setting [4]) was -14.2%; in experiment [1] (setting [7]) it was 33.4%. In addition, the Potency in experiment [1] (tumour line A) is 10 µM (active). For the same molecule, the Potency entry with astro is “inactive”.

`COC(=O)C1=C(C#N)NC(C)=C(C(=O)OC(C)C)C1c1cccc([N+](=O)[O-])c1` (configuration not stated): the activity, negative = cell killing is -5.18% in experiment [1] (setting [4]) and -25.1% in experiment [1] (setting [5]). Further, in experiment [1] (tumour line A), the Potency was 14.1 µM (active). Further, in the experiment on astro, the Potency entry was “inactive”.

As for `CC(=O)OCC(=O)[C@@]12OC3(CCCC3)O[C@@H]1C[C@H]1[C@@H]3CCC4=CC(=O)C=C[C@]4(C)[C@@]3(F)[C@@H](O)C[C@@]12C`, the activity, negative = cell killing is -7.71% in experiment [1] (setting [4]), -10.7% in experiment [1] (setting [5]) and 3.06% in experiment [1] (setting [7]). Also, in the experiment on astro, the Potency result was “inactive”.

For the molecule `C#CCOc1ccc2c(C)cc(=O)oc2c1`, the activity, negative = cell killing in experiment [1] (setting [4]) is -16.6%; in experiment [1] (setting [5]), -17.5%; in experiment [1] (setting [7]) it was -16.5%. Besides, the Potency result in the experiment on astro is “inactive”.

Turning to `CCN(CC)Cc1cc(Nc2ccnc3cc(Cl)ccc23)ccc1O`, the activity, negative = cell killing in experiment [1] (setting [8]) was -18.3%. Further, the Potency in experiment [1] (tumour line A) was 12.6 µM (active); in experiment [1] (tumour line D), 14.1 µM (active). Also, in the experiment on astro, the Potency result is “inactive”.

As for `COc1ccc(CCNC[C@H](O)c2ccc(O)cc2)cc1OC`, the activity, negative = cell killing was -3.8% in experiment [1] (setting [4]), -0.958% in experiment [1] (setting [5]) and -0.44% in experiment [1] (setting [7]). The Potency entry with astro was “inactive”.

Take `CCCCCCCC(=O)O`: the activity, negative = cell killing in experiment [1] (setting [4]) is -7.1%; in experiment [1] (setting [5]) it was -17.5%; in experiment [1] (setting [6]) it was -22.2%; in experiment [1] (setting [7]), -13.3%. Moreover, the Potency entry in the experiment on astro was “inactive”. The max response in experiment [2] was 2.58% and -1.34%. Further, in experiment [3], the outcome was inactive.

As to `CC(=O)Oc1c(C)cc(OCC(O)CNC(C)C)c(C)c1C` (configuration not stated), the activity, negative = cell killing is -11.9% in experiment [1] (setting [4]), 5.15% in experiment [1] (setting [5]) and 13.3% in experiment [1] (setting [7]). Further, the Potency entry in the experiment on astro was “inactive”.

Consider `CCCCC(=O)O[C@]1(C(=O)CO)[C@H](C)C[C@H]2[C@@H]3CCC4=CC(=O)C=C[C@]4(C)[C@@]3(F)[C@@H](O)C[C@@]21C`, for which the activity, negative = cell killing was -7.12% in experiment [1] (setting [4]), -22.7% in experiment [1] (setting [5]) and -23.5% in experiment [1] (setting [7]). Further, the Potency entry in the experiment on astro was “inactive”.

For the molecule `Nc1nc(N)c2nc(CNc3ccc(C(=O)N[C@@H](CCC(=O)O)C(=O)O)cc3)cnc2n1`, the activity, negative = cell killing in experiment [1] (setting [4]) is -5.27%; in experiment [1] (setting [5]), 12.1%; in experiment [1] (setting [6]) it was -19.6%. Besides, the Potency entry in the experiment on astro is “inactive”.

In the case of `Nc1ccn([C@H]2CS[C@@H](CO)O2)c(=O)n1`, the activity, negative = cell killing in experiment [1] (setting [4]) is -4.08%; in experiment [1] (setting [5]) it was 8.01%; in experiment [1] (setting [6]), -14.1%; in experiment [1] (setting [7]) it was 0.221%. Further, the Potency result with astro was “inactive”. For the same molecule, in experiment [3], the call was inactive.

For the molecule `O=C(O)C1CCCN1` (configuration not stated), the activity, negative = cell killing in experiment [1] (setting [4]) was -8.24%; in experiment [1] (setting [5]), -1.47%; in experiment [1] (setting [7]), -1.4%. The Potency entry in the experiment on astro is “inactive”.

Regarding `CC[C@@H](C)CCCCC(=O)N[C@@H](CCNCS(=O)(=O)O)C(=O)N[C@H](C(=O)N[C@@H](CCNCS(=O)(=O)O)C(=O)N[C@H]1CCNC(=O)[C@H]([C@@H](C)O)NC(=O)[C@H](CCNCS(=O)(=O)O)NC(=O)[C@H](CCNCS(=O)(=O)O)NC(=O)[C@H](CC(C)C)NC(=O)[C@@H](CC(C)C)NC(=O)[C@H](CCNCS(=O)(=O)O)NC1=O)[C@@H](C)O` (X3-[Dab(CH2SO3H)]T[Dab(CH2SO3H)][Dab][Dab(CH2SO3H)][dL]L[Dab(CH2SO3H)][Dab(CH2SO3H)]T; lactam 4-C), the activity, negative = cell killing in experiment [1] (setting [4]) is -7.01%; in experiment [1] (setting [5]) it was 10.8%; in experiment [1] (setting [6]), -16.2%. In the experiment with astro, the Potency entry is “inactive”.

As to `CO[C@@H]1[C@@H](O[C@@H]2O[C@H](C)[C@@H](O[C@H]3C[C@@](C)(O)[C@@H](O)[C@H](C)O3)[C@H](N(C)C)[C@H]2O)[C@@H](CC=O)C[C@@H](C)[C@@H](O[C@@H]2CC[C@H](N(C)C)[C@@H](C)O2)/C=C/C=C/C[C@@H](C)OC(=O)C[C@H]1O`, the activity, negative = cell killing in experiment [1] (setting [8]) is -1.82%; in experiment [1] (setting [9]) it was 2.63%; in experiment [1] (setting [10]) it was 8.89%. The Potency result in the experiment on astro is “inactive”.
